Experimental data as given in PubChem BioAssay AID493170 (National Center for Advancing Translational Sciences (NCATS), 2011).
Results filed as inconclusive are left out. A number with no mark means an inactive call. The source made the active and inactive calls. Calls follow the shape of the dose curve; as a rule, active = well fitted inhibition curve with a large enough effect; inconclusive = small, poorly fitted or top-dose-only effect, or effect the other way; inactive = flat fitted curve, though single readings scatter.

These molecules were tested against Ubiquitin carboxyl-terminal hydrolase 2 (Homo sapiens) (UniProt O75604) (assay: Ub-rhodamine 110 based assay for inhibitors Ubiquitin-specific Protease USP2a). Settings: USP2a Ub-rhodamine110 cleavage, fluorescence; series mostly up to 38.3 µM; activity change, negative = inhibition: at the top concentration.
How it was run: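 Kinetic fluorescence (485/531 nm) read each minute over 7 min after adding Ub-Rhod110 (150 nM final) to USP2a (5 nM final). The enzyme had 30 min RT exposure to compounds beforehand in Tris pH 8.0 buffer with CaCl2, CHAPS and beta-ME.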
% is scaled to controls: 0 for no effect and ±100 for the full control effect; potency is read from the fitted curve at half-maximal effect.
Also: nearly all actives have a fitted effect of over 50% in size.

Chain of Ubiquitin carboxyl-terminal hydrolase 2 (Homo sapiens) (O75604 whole entry, looked up): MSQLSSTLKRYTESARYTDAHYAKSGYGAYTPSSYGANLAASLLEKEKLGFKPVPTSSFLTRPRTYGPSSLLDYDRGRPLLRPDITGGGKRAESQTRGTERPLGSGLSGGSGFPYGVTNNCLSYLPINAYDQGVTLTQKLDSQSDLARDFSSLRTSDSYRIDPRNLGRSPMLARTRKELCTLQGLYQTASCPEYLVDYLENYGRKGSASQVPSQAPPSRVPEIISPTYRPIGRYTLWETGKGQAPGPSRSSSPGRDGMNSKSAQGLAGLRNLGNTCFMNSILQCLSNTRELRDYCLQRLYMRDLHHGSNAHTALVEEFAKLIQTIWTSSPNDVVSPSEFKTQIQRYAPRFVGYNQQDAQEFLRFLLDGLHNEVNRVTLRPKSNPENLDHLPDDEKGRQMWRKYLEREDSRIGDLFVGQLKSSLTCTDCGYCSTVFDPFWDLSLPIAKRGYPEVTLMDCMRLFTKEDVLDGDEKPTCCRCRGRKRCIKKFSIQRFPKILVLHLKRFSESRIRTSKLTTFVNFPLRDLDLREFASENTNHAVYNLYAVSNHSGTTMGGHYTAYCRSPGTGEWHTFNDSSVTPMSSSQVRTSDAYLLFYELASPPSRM

SMILES | activity change, negative = inhibition [%] | Potency
CC1=NN(C(=O)c2csc(C)c2C)C(O)(C(F)(F)F)C1 (centres undefined) | -1.72 | –
COc1ccc(/C=N/NC(=O)c2nn(-c3ccccc3)c(=O)c3c(N)scc23)cc1 | – | 10 µM (active)
CCOC(=O)c1c(C)n(-c2ccc(C)cc2)c2ccc(OCC(O)CN3CCN(C)CC3)cc12 (centres undefined) | 1.5 | –
CCOC(=O)Nc1ccc(S(=O)(=O)Nc2cc(C)nc(C)n2)cc1 | 1.26 | –
O=C1/C(=C/C=C/c2ccco2)SC(=S)N1c1ccc(O)cc1 | – | 3.55 µM (active)
O=C(c1ccc(CS(=O)(=O)c2ccc(Br)cc2)o1)N1CCCC1 | -8.3 | –
O=C(Nn1c(SCc2ccc([N+](=O)[O-])cc2)nc2ccccc2c1=O)c1ccc(F)cc1 | – | 10 µM (active)
CC(C)(C)C1CCC(=NNC(=O)CN(c2ccccc2)S(C)(=O)=O)CC1 (centres undefined) | -13.3 | –
N=c1sccn1CC(=O)Nc1ccc(S(=O)(=O)N2CCOCC2)cc1 | 12.8 | –
CN1CCN(Cc2c(O)ccc3c(=O)c(Oc4ccccc4Cl)c(C(F)(F)F)oc23)CC1 | 3.93 | –
CN(C)c1ccc(-c2ccccc2)nn1 | -6.45 | –
CCOc1cc(/C=C2\C(=O)N(c3nc(-c4ccc(Br)cc4)cs3)N=C2c2ccccc2)ccc1O | – | 3.16 µM (active)
CC1CCCCN1CCNC(=O)c1cnn2ccccc12 (centres undefined) | 8.54 | –
Oc1c(Cl)cc(Cl)c(Cl)c1Cc1c(O)c(Cl)cc(Cl)c1Cl | – | 3.16 µM (active)
CCOC(=O)c1c(C)[nH]c(C(=O)COC(=O)CSC)c1C | -1.67 | –
O=C(c1cc(-c2ccco2)on1)N1CCc2ccccc2C1 | – | 10 µM (active)
COc1ccc2[nH]c(=O)c(CN(C3CCCCC3)C(c3nnnn3Cc3ccco3)C(C)C)cc2c1 (centres undefined) | – | 3.98 µM (active)
Cc1ccc2[nH]c3c(c2c1)CN(C(=O)CN1CCSCC1)CC3 | 1.52 | –
Cc1csc(NC(=O)CCn2c(=O)sc3ccccc32)n1 | -7.06 | –
Cc1ccc(S(=O)(=O)N2[C@@H](c3ccc(Cl)cc3)C(C(=O)O)=CC[C@H]2c2ccc(C(C)C)cc2)cc1 | – | 10 µM (active)

SMILES | activity change, negative = inhibition [%] | Potency
CC[n+]1c(/C=C/N(C)c2ccccc2)n(-c2ccccc2)c2ccc(-c3nc4ccccc4s3)cc21 | -26.5 | –
COc1cccc(NC(=O)CSc2nncn2-c2ccccn2)c1 | -6.25 | –
C=CCn1c(Br)nc2c1c(=O)n(C)c(=O)n2C | 15.6 | –
Cc1noc(/C=C/c2ccco2)c1S(=O)(=O)N1CCC(C(=O)N(C)Cc2ccccc2)CC1 | – | 10 µM (active)
O=[N+]([O-])/C(C(Cl)=C(Cl)Cl)=C(\Sc1ccccc1)N1CCCCC1 | -2.49 | –
CC(OC(=O)CN(C)S(=O)(=O)c1ccc(Cl)cc1)C(=O)Nc1ccc(N2CCOCC2)cc1 (centres undefined) | 4.42 | –
COC(=O)c1[nH]c(=O)c2ccccc2c1OCc1ccccc1 | 5.2 | –
COC(=O)c1ccc(CSc2ncnc3ccccc23)o1 | -6.12 | –
CC(C)C(C(=O)O)N1C(=O)/C(=C/C=C/c2ccco2)SC1=S (centres undefined) | – | 5.01 µM (active)
COc1ccc(C(=O)N/C(=C\c2cccs2)C(=O)N2CCN(C)CC2)cc1OC | -5.24 | –
COc1cc(/C=C/c2cc[n+](C)cc2)ccc1OCC(=O)Nc1ccc(Cl)c(Cl)c1 | -14.5 | –
COc1ccccc1NC(=O)N1CCN(c2ccccn2)CC1 | -6.78 | –
N#Cc1c(SCC(=O)Nc2nc3ccccc3s2)sc2c(O)cc(=O)[nH]c12 | – | 8.91 µM (active)
Cc1cc(C(=O)CSc2nnc(Nc3ccccc3F)s2)c(C)n1CC1CCCO1 (centres undefined) | -19.4 | –
CC1(C(=O)O)Sc2[nH]c(=O)sc2C2c3ccccc3OC(=O)C21 (centres undefined) | 9.19 | –
CCCCCCCCCCCCCCCC[N+](C)(C)CCN(Cc1ccc(OC)cc1)c1ncccn1 | – | 11.2 µM (active)
O=c1c2c3nc4ccccc4nc3n(Cc3ccccc3)c2ncn1Cc1ccco1 | – | 11.2 µM (active)
O=C(O)CC(C(=O)O)N1C(=O)/C(=C/C=C/c2ccco2)SC1=S (centres undefined) | -23.9 | –
C=C(C)COc1ccc(-c2[nH]ncc2Oc2ccccc2OCC)c(O)c1 | -15 | –
